# Compounds with a hit are over-represented: about 11% of the library has one in this group of screens.
# Pf growth 96h: P. falciparum growth inhibition at 96 hours. P. falciparum luciferase reporter growth, 96 h. AID 504834. hit rate 6.9% among 320,000. Potency, µM (series often up to 28.7 µM), usual class: inhibitors
#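 P. falciparum expressing integrated firefly luciferase, in erythrocytes at 2% hematocrit, 0.05% parasitemia, incubated with compounds 96 h at 37 C, 5% CO2. Growth inhibition read as loss of luminescence; two-generation exposure targets delayed-death apicoplast inhibitors.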
# Pf growth 48h: P. falciparum growth inhibition at 48 hours (one generation). P. falciparum luciferase growth in erythrocytes, 48 h. Potency, µM (doses to about 28.7 µM), usual class: inhibitors. hit rate 5.9% among 310,000
#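 Here the parasites carry a stable luciferase gene and grow inside erythrocytes in Albumax-based RPMI medium with compound for one erythrocytic cycle. Activity is scored as loss of luminescent signal.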
# NS1 function inh: blocks influenza NS1 protein function | Potency, µM (series often up to 46.1 µM) | hit rate 0.4% among 270,000 | AID 2326; calls by dose curve; note: actives are rising curves; nearly all actives have a fitted effect of over 50% in size
#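 Compounds were scored for reversing the slow growth caused by influenza A NS1 in S. cerevisiae, measured by optical density at 600 nm. Assay medium contained 2% galactose at pH 6.0; NS1-free yeast of the same strain were the positive control.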
# Sm TGR inh: blocks Schistosoma mansoni thioredoxin glutathione reductase; Potency, µM (series often up to 114 µM), most hits filed as inhibitors; purified TGR, DTNB reduction, TNB absorbance 405 nm; AID 485364; hit rate 3% among 360,000; note: nearly all actives have a fitted effect of over 60% in size
#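 First, TGR (20 nM dispensed) and NADPH were mixed with compound. Second, a 15 min room-temperature incubation followed. Third, further NADPH and then DTNB were added to start the reaction. Finally, TNB absorbance was monitored kinetically.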
# AMA1-RON2 inh: disrupts binding of P. falciparum AMA1 to RON2; AlphaScreen AMA1-biotinylated RON2 peptide binding; Potency, µM (series often up to 58.2 µM), most hits filed as inhibitors; hit rate 0.2% among 360,000; note: nearly all actives have a fitted effect of over 45% in size
#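 AMA1 (3D7) with his tag at 25 nM final met compounds first, then biotinylated RON2 peptide at 25 nM; detection used donor plus acceptor beads, 10 µg/mL apiece, read by AlphaScreen after 30 min at room temperature.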
# Hits are given with their value; . = inactive; ? = inconclusive; / = no result given; [ ] = remark or other dose. Unless noted, calls come from the whole dose curve; as a rule, active = well fitted curve in the direction sought with a large enough effect; inconclusive = small, poorly fitted or top-dose-only effect, or another doubt; inactive = no such curve, though single readings can be large; an effect the other way counts as inactive or inconclusive.
SMILES,Pf growth 96h,Pf growth 48h,NS1 function inh,Sm TGR inh,AMA1-RON2 inh
COC(=O)CSc1nc(-c2ccccc2)cc(-c2ccco2)c1C#N,?,.,.,32µM,.
Cc1ccc(NC(=O)c2ccc(=O)n(CC(=O)Nc3cc(C)cc(C)c3)n2)cc1,/,/,/,.,/
O=[N+]([O-])c1ccc(O)c2cccnc12,.[5.75 µM],.,/,.,.
CCCSc1nc2sc3c(c2c(=O)[nH]1)CCN(Cc1ccccc1)C3,4.1µM,?,.,.,.
CCOc1ccc(C(C(=O)NC2CCCCC2)N(C(=O)c2ccccn2)c2cccnc2)cc1 (centres undefined),15µM,10µM,.,/,.
O=C(NC1CCN(S(=O)(=O)c2cccc(F)c2)CC1)c1ccc(F)cc1,10.4µM,?,.,.,.
CCn1c(=NC(=O)CCS(=O)(=O)c2ccccc2)sc2cccc(OC)c21,?,.,.,.,.
CCn1c(CNC(=O)C23CC4CC(CC(C4)C2)C3)nnc1SCC(=O)Nc1ccc(C)cc1,/,/,/,.,/
CCOC(=O)c1[nH]c2ccc(OCC)cc2c1NC(=O)CN1CCCC(C)C1 (centres undefined),?,?,.,.,.
CCCC(O)(CCN1CCOCC1)c1ccc(Cl)cc1 (centres undefined),.,.,.,20µM,.
Cc1cc([N+](=O)[O-])ccc1P(=O)(O)c1ccc([N+](=O)[O-])cc1C,/,/,/,/,.
COc1ccc(Nc2cc(C)nc(-n3nc(C)cc3C)n2)cc1Cl,/,/,/,.,/
O=C(O)c1sc2cccc(Cl)c2c1Cl,1.3µM,?,.,.,.
CCn1ncc(S(=O)(=O)N2CCN(c3cccc(OC)c3)CC2)c1C,.,.,.,.,.
O=c1c2ccccc2n(Cc2c(F)cccc2Cl)c(=O)n1Cc1ccccc1,/,/,/,.,/
CCN1C(=O)C(O)(CC(=O)c2c(C)coc2C)c2ccccc21 (centres undefined),.,.,.,.,.
CCc1ccc(NC(=O)c2ccc3c(c2)c(C)c(C)n3Cc2ccccc2)cc1,/,/,/,.,/
COc1ccc(C(=O)N2CCc3cc(OC)c(OC)cc3C2COc2ccc3c(C)cc(=O)oc3c2)c(OC)c1 (centres undefined),/,/,/,.,/
COc1cc(CC(NC(C)=O)C(=O)NC2CCN(C(=O)C3CC3)CC2)cc(OC)c1 (centres undefined),.,.,.,/,.
O=C(Nc1cccc(Cl)c1)c1ccc2nc(Cc3ccccc3)oc2c1,/,/,/,.,/
C=CCn1c(SCC(=O)NC2CC2)nc2ccccc2c1=O,?,?,/,.,.
COc1cccc(-c2nn(-c3ccc(F)cc3)cc2C(=O)NCC2CCCO2)c1 (centres undefined),.,.,/,.,.
On1ccccc1=S,0.59µM,0.83µM,/,.,.
CC1CN(C2CCN(S(=O)(=O)c3ccc(F)cc3)CC2)CC(C)O1 (centres undefined),/,.,.,39.8µM,.
Cc1csc2nc(CSc3ccc(Cl)cc3)cn12,3.7µM,.,.,?,.
SMILES,Pf growth 96h,Pf growth 48h,NS1 function inh,Sm TGR inh,AMA1-RON2 inh
COc1ccccc1N1C(=O)C(Cl)=C(Nc2ccccc2O)C1=O,.,.,/,8.9µM,.
CCn1c(=NC(=O)CS(=O)(=O)c2ccc(F)cc2)sc2cccc(OC)c21,?,11.7µM,/,.,.
CC(=O)Nc1ccc(S(=O)(=O)Oc2cccc(N3C(=O)C4CCCCC4C3=O)c2)cc1 (centres undefined),.,13.1µM,.,.,.
O=C(C[n+]1ccccc1)N/N=C/c1ccccc1F,.,.,/,.,.
CCOC(=O)c1[nH]c2cc3c(cc2c1NC(=O)CN1CC(C)CC(C)C1)OCO3 (centres undefined),5.86µM,.,.,.,.
Cc1ncc([N+](=O)[O-])n1CCOC(=O)NC(NCc1cccnc1)C(Cl)(Cl)Cl (centres undefined),?,?,.,.,.
C=C(C)C(=O)NNc1ccccc1,.,.,/,1.6µM,.
COc1ccc(OCC(=O)Nc2ccc(N3CCOCC3)c(Cl)c2)cc1,/,?,.,.,.
O=P(OC1CCCCC1)(OC1CCCCC1)C(O)c1c(Cl)cccc1Cl (centres undefined),5.22µM,10.4µM,.,.,.

# High-throughput results: PubChem BioAssay, National Center for Advancing Translational Sciences (NCATS)
